Screens from PubChem.
An excerpt weighted towards active compounds, which were near 4.6% of everything screened.
D1 potentiator – enhances dopamine response at the human D1 receptor; potentiation, % at 10 µM; AID 504651; HEK293 TREx D1 cells, calcium flux, dopamine EC20 potentiation; P21728; 360,000 tested, 0.036% active; in the data active means potentiation above about 30%; further: 0% is about no effect
Target sequence (P21728 whole entry, looked up): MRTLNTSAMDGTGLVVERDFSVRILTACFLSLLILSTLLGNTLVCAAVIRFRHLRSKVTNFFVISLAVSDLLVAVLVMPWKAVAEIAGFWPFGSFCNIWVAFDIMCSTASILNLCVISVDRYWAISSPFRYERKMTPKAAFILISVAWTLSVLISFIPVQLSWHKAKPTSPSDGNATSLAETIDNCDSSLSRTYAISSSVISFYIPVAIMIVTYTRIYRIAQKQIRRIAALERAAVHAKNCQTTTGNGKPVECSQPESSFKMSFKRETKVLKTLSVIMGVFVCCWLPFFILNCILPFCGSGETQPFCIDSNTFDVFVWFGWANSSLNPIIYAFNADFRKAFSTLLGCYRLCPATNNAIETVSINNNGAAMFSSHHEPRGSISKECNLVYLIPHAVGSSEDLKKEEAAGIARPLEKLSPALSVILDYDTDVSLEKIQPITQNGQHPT
D1 antagonist – antagonists of human D1 dopamine receptor. activity change, negative = inhibition, % at 10 µM. 360,000 tested, 3.2% active. P21728. HEK293 TREx D1 cells, calcium flux, dopamine EC80; hits give low values; in the data active means activity change below about -30%; further: on the % scale 0 is the no-effect control and ±100 the full control effect
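Antagonism measured as reduced calcium response to an EC80 dopamine addition following 180 s compound pre-read; cells were inducible HEK293 Trex D1 plated overnight at 30 C, read kinetically at 1 cycle/sec.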
TRHR agonist – agonists of human TRH receptor; P34981; TRHR cells, calcium flux fluo-8, FDSS agonist mode; activation, % at 2 µM; 360,000 tested, 0.18% active; further: 0% is about no effect
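Read-out: compound-evoked intracellular calcium rise in TRHR cells, fluo-8 dye, kinetic FDSS fluorescence at 1 s/cycle following a 10-cycle baseline. Cells cultured overnight before dye loading (30 min–1.5 h, RT).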
TRHR PAM – allosteric enhancers of human TRH receptor | TRHR cells, fluo-8 calcium fluorescence, EC20 TRH enhancement | P34981 | 360,000 tested, 0.66% active | AID 493056 | enhancement, % at 2 µM; in the data active means enhancement above about 30%; further: 0% is about no effect
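TRHR-expressing cells loaded with fluo-8 calcium dye were read kinetically (ex 480/em 530) during compound addition, then stimulated with an EC20 of TRH (10 nM final). Enhancement of the Gq-mediated intracellular calcium response was scored.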
D1 ag – agonists of human D1 dopamine receptor. P21728. HEK293 T-REx D1 cells, calcium flux, agonist mode. activation, % at 2 µM. 360,000 tested, 1% active. AID 504660; further: 0% is about no effect
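Agonism was scored from calcium flux recorded over 180 s (1 read/s) after pintool compound addition, following a 10-cycle baseline. Cells were inducible force-coupled HEK293 TREx D1, plated overnight at 30 C and loaded with no-wash calcium dye.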
* hit, by the source's call; . = no result shown; ! = not confirmed by another sample. Unless noted, no stated cut-off is given here; in the data, active means activation above about 30%; inactive means the rest.

SMILES	D1 potentiator	D1 antagonist	TRHR agonist	TRHR PAM	D1 ag
Cc1ccc(S(=O)(=O)c2cc3c(=O)n4cccc(C)c4nc3n(Cc3ccco3)c2=N)cc1C	-1.7	-1.3	2.2	4.9	1.9
N#Cc1nc(COc2ccc(F)cc2)oc1N1CCC(Cc2ccccc2)CC1	1.6	0.5	-0.3	2.5	48.3*
COc1cccc(CNC(=O)C2CCN(c3ncnc4c3nc3n4CCCCC3)CC2)c1	-3.4	4.6	-0.8	0.2	0.0
CCN1C(=O)/C(=C/C=C2/Sc3ccccc3N2CCO)SC1=S	1.8	6.8	7.7	7.5	32.1*
Cc1ccc(NC(=O)Cn2ccsc2=N)cc1S(=O)(=O)N(C)C	-4.8	-7.1	0.3	1.4	3.3
CCOc1ccc(OCC)c(NC(=O)c2cc(-c3cccs3)nc3ccccc23)c1	1.2	14.8	-0.4	-3.6	0.1
CC(Nc1cc(N2CCNCC2)ccc1[N+](=O)[O-])c1ccccc1 (stereo not drawn)	-1.8	3.1	-0.7	1.9	41.6*
Cc1ccccc1OCC(=O)OCC(=O)Nc1cc(S(C)(=O)=O)ccc1Cl	-2.5	14.2	-0.4	36.7*	9.1
COc1cccc(/C=C/C(=O)NNC(=O)c2ccncc2)c1	-4.9	-5.7	0.3	-4.3	2.6
CCN1CCN(Cc2c(O)ccc3c2O/C(=C\C=C\c2ccccc2)C3=O)CC1	-6.2	-20.1	-0.2	11.4	-2.7
Cc1cccc(C(=O)Nc2cccc(C(=O)OCc3cc(=O)n4c5c(sc4n3)CCCC5)c2)c1	-1.0	4.7	0.5	5.4	2.5
CC(C)C(=O)Nc1nnc(S(=O)(=O)N2CCCCCC2)s1	-0.9	-31.8*!	1.4	7.4	0.5
CC(=O)Nc1ccc(OS(=O)(=O)c2c(C)cc(C)cc2C)cc1	-1.6	-66.3*	0.8	-4.7	4.3
CN(CC(=O)Nc1ccc(N2CCOCC2)cc1)C(=O)CCCOc1ccc(Cl)cc1Cl	-6.3	-5.9	-0.2	40.4*	4.0
O=C(Nc1cccc(O)c1)c1ccc(S(=O)(=O)N2CCCCCC2)cc1	0.1	-8.2	0.0	-4.0	0.5
COc1cccc(NS(=O)(=O)c2ccc3c(c2)NC(=O)C(C)S3)c1 (stereo not drawn)	6.9	-0.4	0.1	-5.1	12.8
COc1ccc(-c2[nH]c(-c3ccc4c(c3)OCO4)nc2-c2ccccc2)cc1	-4.6	-75.7*	-1.2	-7.7	2.6
Cc1ccsc1C(=O)N1CC=C(c2ccccc2)CC1	4.6	-30.7*	-0.3	1.2	12.2
CCCCCC/C(=N/O)c1ccccn1	-1.4	-37.1*	-0.6	-3.9	4.8
Cc1ccccc1NC(=O)CSc1cn(CC(=O)N2CCCCCC2)c2ccccc12	-1.7	-0.2	-0.5	-10.8	5.2
C/C(=N\NC(=O)COc1ccc([N+](=O)[O-])cc1)c1ccco1	4.1	5.6	-0.1	5.3	0.2
COc1ccc(OC)c(Nc2nc(-c3cccs3)cs2)c1	-1.6	14.9	0.5	-3.1	0.4
COc1ccccc1NC(=O)CSc1ncn[nH]1	2.4	4.0	-0.5	8.7	6.4
COc1ccc(N2CCN(S(=O)(=O)c3ccc4c(c3)NC(=O)CS4)CC2)cc1	7.2	-15.7	0.4	1.3	5.5
COC(=O)c1cn(CC(=O)N2CCCCCC2)c2ccccc12	6.7	-0.5	-0.6	0.5	10.2
COc1cc(NC(=O)Cn2c(=O)ccc3cc(S(=O)(=O)N4CCCC4)ccc32)cc(OC)c1	-1.1	6.8	0.8	-2.3	1.3
COc1ccc(NC(=O)CC2SC(=Nc3ccccc3)NC2=O)cc1 (stereo not drawn)	-2.1	4.6	0.2	1.3	0.9
O=C(CCn1nnnc1CN1CCOCC1)N1CCC(c2cccc(Cl)c2)C1 (stereo not drawn)	-11.4	-80.2*	0.3	-3.4	1.5
CCCc1cc(=O)[nH]c2nnc(SCC(=O)Nc3ccc(OC)cc3)n12	-1.1	.	-0.6	5.8	1.8
